Shown are actives, neighbours in structure and some others; about 28% of the full set was active somewhere.
CYP2C9 act: increases human cytochrome P450 2C9 activity; hit rate 1.4% among 96,000; recombinant CYP2C9, luciferin-H conversion, luminescence; stronger effect = higher value; factor 1 = untreated enzyme, 0 = blocked; AID 1024; activation factor at 5 µM; P11712;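 active means activation factor of 2 or more for CYP2C9 at a 5 µM dose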;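 further: 0 = sulfaphenazole-blocked wells and 1 = vehicle-only wells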
Mac1 fbg enh: increases human CD11b/CD18 adhesion to fibrinogen. K562 CD11b/CD18 adhesion to fibrinogen, ATPlite luminescence. activation, % at 10 µM. P05107+P11215. hit rate 0.07% among 93,000;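 active means 10 µM primary screen giving 50% or more activity, confirmed by 40% or more on retest at that dose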
Target sequence (P05107 whole entry, looked up, other chains not shown): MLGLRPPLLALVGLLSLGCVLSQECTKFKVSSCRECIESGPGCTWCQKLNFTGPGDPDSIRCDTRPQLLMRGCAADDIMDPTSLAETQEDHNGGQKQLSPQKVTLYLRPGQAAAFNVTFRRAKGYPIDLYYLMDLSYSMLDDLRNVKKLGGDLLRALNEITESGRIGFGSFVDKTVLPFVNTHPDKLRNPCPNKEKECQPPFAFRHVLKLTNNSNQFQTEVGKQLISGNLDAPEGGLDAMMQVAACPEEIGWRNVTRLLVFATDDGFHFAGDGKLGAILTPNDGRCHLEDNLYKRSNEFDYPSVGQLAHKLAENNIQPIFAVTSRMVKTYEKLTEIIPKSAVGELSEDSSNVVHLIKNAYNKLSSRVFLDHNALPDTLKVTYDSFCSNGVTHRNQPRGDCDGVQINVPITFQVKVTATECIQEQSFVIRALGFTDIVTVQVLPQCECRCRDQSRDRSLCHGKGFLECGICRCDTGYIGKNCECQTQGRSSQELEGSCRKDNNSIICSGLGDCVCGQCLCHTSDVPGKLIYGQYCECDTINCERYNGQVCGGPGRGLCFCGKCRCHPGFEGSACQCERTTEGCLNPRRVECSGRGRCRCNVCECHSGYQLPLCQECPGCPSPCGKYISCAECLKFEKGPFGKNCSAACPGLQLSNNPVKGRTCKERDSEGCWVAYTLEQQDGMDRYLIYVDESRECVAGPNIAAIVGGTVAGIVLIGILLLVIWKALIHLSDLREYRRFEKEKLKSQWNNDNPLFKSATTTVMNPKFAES
CYP2C19 act: increases human CYP2C19 enzyme activity; activation factor at 5 µM; recombinant CYP2C19, luciferin-H EGE luminescence; stronger effect = higher value; 0 = fully inhibited enzyme, 1 = untreated enzyme; P33261; AID 1025; 96,000 tested, under 10 active;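 active means activation factor of at least 2 at 5 µM in the primary screen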;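 further: 0 = wells with 2.5 mM tranylcypromine and 1 = vehicle-only wells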
CYP2C9 inhib: human CYP2C9 inhibition; inhibition, % at 5 µM; CYP2C9 Supersomes, luciferin-H conversion, luminescence; P11712; hit rate 20% among 96,000;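 active means blocking of liver enzyme CYP2C9 beyond about 50% at 5 µM, limit read from the data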
Mac1 fbg inh: CD11b/CD18-fibrinogen binding inhibition; P05107+P11215; K562 CD11b/CD18 adhesion to fibrinogen, ATPlite luminescence; Mn2+ added to activate the integrin; inhibition, % at 10 µM; hit rate 0.54% among 93,000; AID 1497;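 active means primary inhibition of 50% or more at 10 µM, then 40% or more on retest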
CYP2C19 inh: blocks human cytochrome P450 2C19 | hit rate 21% among 96,000 | CYP2C19 Supersomes, luciferin-H EGE luminescence, 30 min | AID 778 | inhibition, % at 5 µM | P33261;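 active means CYP2C19 inhibition above a set limit at 5 µM in the primary screen, cut at about 50% in these data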;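 further: plate controls were negative control wells for no effect and 2.5 mM tranylcypromine positive control for full effect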
* = called active by the depositor; . = no result given.

SMILES	CYP2C9 act	Mac1 fbg enh	CYP2C19 act	CYP2C9 inhib	Mac1 fbg inh	CYP2C19 inh
C=CCn1c2ccccc2c2nnc(SC(CC)C(=O)Nc3sc4c(c3C#N)CCCC4)nc21 (configuration not stated)	0.3	10	0.5	73*	3	53*
COc1ccc(C(=O)N2CC3(C)CC2CC(C)(C)C3)cc1 (configuration not stated)	1.1	-1	0.9	-9	6	15
COc1cccc(NC(=O)c2nc3ncccn3n2)c1	2*	-1	1.2	-95	-6	-16
CCCC1C(c2ccc(OC)cc2)C(C#N)(C#N)C2(C#N)CC1(N)NC2=O (configuration not stated)	0.6	2	1.1	45	-2	-6
Cc1ccc(S(=O)(=O)Nc2cccc(-c3cn4ccsc4n3)c2)cc1	0	-2	0	99*	48	100*
CC1(C)CC(=O)C([N+](=O)[O-])=C(NCCCO)C1	.	1	.	.	2	.
[O-]C1=N/[N+](=C/c2ccccc2Cl)CC1	1.3	-8	1.2	-34	-7	-19
O=C1CC(N2CCN(Cc3ccc4c(c3)OCO4)CC2)C(=O)N1c1ccccc1 (configuration not stated)	0.9	0	0.9	8	10	10
Cc1ccc(/C=C/c2nnc(-c3ccc(C)cc3)o2)cc1	0.6	.	0.8	40	.	16
Cn1cnnc1SCc1ccccc1	1.2	1	1.1	-22	2	-13
CCOc1cc(C(=S)N2CCCCC2)ccc1OS(=O)(=O)c1ccc(Cl)cc1	0.2	.	0.3	81*	.	72*
CN(CC(=O)Nc1nc2ccccc2s1)S(=O)(=O)c1ccccc1	0.6	3	0.5	44	-23	52*
c1ccc2c(c1)ncn2-c1ccc(-c2ccnc(-c3ccncc3)n2)cc1	0.1	.	0.1	87*	.	86*
COc1ccc(CNC(=O)CN(CC2CCCO2)C(=O)CNS(=O)(=O)c2ccc(F)cc2)cc1 (configuration not stated)	0.6	0	0.6	38	-3	42
O=C(COc1ccccc1O)Nc1ccc(Cl)cc1	0.4	.	0.1	60*	.	88*
Nc1ccccc1S(=O)(=O)c1ccccc1N	1.5	.	0.6	-53	.	43
CN(C)c1ccc(P(=O)(OCc2ccccc2)C(O)c2cccnc2)cc1 (configuration not stated)	0.4	-6	0.5	58*	-4	48
Cc1ccc(Nc2nc(CSc3nnnn3C)cs2)cc1	2.8*	-3	0.3	-177	23	70*
Cc1ccc(C)c(NC(=O)CCCCCCCCCCC2COCCO2)c1 (configuration not stated)	.	39	.	.	24	.
Clc1ccc(CSc2nnc([C@@H]3CCCN3)o2)cc1Cl	0.6	0	0	35	-15	100*
CN(Cc1ccccc1)c1nc(N)c([N+](=O)[O-])c(NCc2ccccc2)n1	.	3	.	.	29	.
COc1ccc(/C=N/N(C(C)=O)c2nc(-c3ccc(C)cc3)cs2)cc1	0.4	.	0.3	57*	.	73*
O=C(CNC(=O)c1ccco1)OCc1ccc(C(=O)Oc2ccccc2)cc1	0.4	-1	0.5	58*	4	46
Cc1c(Cl)c(-c2n[nH]c(=S)n2Cc2ccco2)nn1C	0.7	-1	0.7	32	-60	31
O=c1c2ccccc2nc(SCc2nc(-c3ccccc3)no2)n1-c1ccc(F)cc1	0.4	2	0.8	59*	-21	16
SMILES	CYP2C9 act	Mac1 fbg enh	CYP2C19 act	CYP2C9 inhib	Mac1 fbg inh	CYP2C19 inh
COc1ccc(NC(=O)CCN2CCN(S(=O)(=O)c3ccc(Cl)cc3)CC2)cc1	0.2	-1	0.3	75*	2	71*
Cc1ccc(-n2c(C)nc3c(cnn3-c3ccccc3Cl)c2=O)cc1C	0.9	2	0.4	15	-34	59*
O=C(Nc1ncn[nH]1)c1c(Cl)ccc(Cl)c1Cl	1.4	-4	0.1	-37	-41	88*
COc1ccc(CC(=O)Nc2ccc3c(c2)CCC3)cc1	.	-2	.	.	-5	.
COC(=O)c1sc(N)c(C(=O)OC)c1CSc1nnc(-c2ccccc2Cl)n1C	0	0	0	97*	4	100*
CCn1c2ccccc2c2cc(/C(C)=N/O)ccc21	0.5	7	0.8	50	8	22
Clc1ccc(-c2noc(CSc3nnc(-c4ccncc4)n3-c3ccccc3)n2)cc1	0.3	-6	0.3	72*	63	66*
Cc1cc(S(=O)(=O)N2CCCC2)ccc1OCC(=O)N1CCOCC1	0.5	-3	0.9	48	-16	5

Screens as filed in PubChem BioAssay.
